According to PubChem BioAssay (NCI):
The panel holds about 79,000 compounds, 15% with a hit somewhere; the sample as a whole holds those more often. Activity calls are given as the source filed them. No stated cut-off is given here; in the data, active means growth inhibition above about 70%; inactive means the rest.

Legend:
[1] = NCI Yeast Anticancer Drug Screen. Data for the rad52 strain (AID 147);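 further: 0% = growth of vehicle-treated control cultures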; conditions: S. cerevisiae rad52 mutant growth inhibition, active compounds read high
How it was run: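 The repair-mutant yeast strain was incubated with compounds, then growth was read and inhibition derived relative to vehicle.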

[2] = NCI Yeast Anticancer Drug Screen. Data for the wt1 strain (AID 149);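 further: 0% = growth of vehicle-treated wt1 cultures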; conditions: S. cerevisiae wt1 strain (SPY 50644) growth inhibition, active compounds read high
How it was run: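 Growth inhibition read against vehicle controls after compound exposure of the wt1 yeast strain.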

[3] = NCI Yeast Anticancer Drug Screen. Data for the rad50EPP+ strain (AID 151);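 further: 0% = growth of vehicle-treated control cultures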; conditions: S. cerevisiae rad50 mutant strain, active compounds read high
How it was run: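 Vehicle-normalised growth inhibition; rad50EPP+ yeast strain, altered in DNA damage repair, compound-treated.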

[4] = NCI Yeast Anticancer Drug Screen. Data for the mgt1 strain (AID 153); conditions: S. cerevisiae mgt1 mutant growth inhibition, active compounds read high
How it was run: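 Vehicle-normalized growth inhibition is determined in mgt1 yeast, a strain selected for a defined alteration in DNA repair or cell cycle control.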

[5] = NCI Yeast Anticancer Drug Screen. Data for the rad50 strain (AID 155);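 further: 0% = growth of vehicle-only cultures of the same strain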; conditions: S. cerevisiae rad50 strain growth inhibition, active compounds read high
How it was run: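 Readout: growth inhibition relative to vehicle-treated cultures. Compound exposure was carried out in a genetically defined yeast strain deficient in DNA damage repair.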

[6] = NCI Yeast Anticancer Drug Screen. Data for the mec2-1 strain (AID 157); conditions: S. cerevisiae mec2-1 strain, active compounds read high
How it was run: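 Mutant yeast (mec2-1) grown with compound; growth inhibition relative to vehicle control reported.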

[7] = NCI Yeast Anticancer Drug Screen. Data for the rad14 strain (AID 159);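 further: 0% = growth of vehicle-treated control cultures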; conditions: S. cerevisiae rad14 strain growth inhibition, active compounds read high
How it was run: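 Growth inhibition vs vehicle controls; genetically altered yeast strain (DNA damage repair defect) treated with test compounds.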

[8] = NCI Yeast Anticancer Drug Screen. Data for the sgs1 mgt1 strain (AID 161);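 further: 0% = growth of cultures given vehicle only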; conditions: S. cerevisiae sgs1 mgt1 strain, active compounds read high
How it was run: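 Compounds are added to genetically altered yeast, and growth is compared with cultures given vehicle alone to give percent inhibition.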

[9] = NCI Yeast Anticancer Drug Screen. Data for the cln2 rad14 strain (AID 165);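 further: 0% = growth equal to vehicle treated cultures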; conditions: S. cerevisiae cln2 rad14 strain, active compounds read high
How it was run: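 Readout is yeast growth inhibition versus vehicle-treated controls, using a strain with cln2 and rad14 alterations exposed to compound.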

[10] = NCI Yeast Anticancer Drug Screen. Data for the bub3 strain (AID 167); conditions: S. cerevisiae bub3 mutant strain, active compounds read high
How it was run: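 Readout: yeast growth inhibition, expressed relative to vehicle-only wells. The test organism is a mutant strain from a panel with lesions in DNA repair or checkpoint genes.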

[11] = NCI Yeast Anticancer Drug Screen. Data for the wt2 strain (AID 169);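 further: 0% = growth of vehicle-treated yeast cultures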; conditions: S. cerevisiae wt2 strain growth inhibition, active compounds read high
How it was run: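 Against vehicle-treated controls, the growth of yeast exposed to each compound was compared, and the inhibition was recorded.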

[12] = NCI Yeast Anticancer Drug Screen. Data for the mlh1 strain (AID 171);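 further: 0% = growth of vehicle-treated control cultures of the same strain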; conditions: S. cerevisiae mlh1 strain growth inhibition, active compounds read high
How it was run: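 Measured: yeast growth. Reference: vehicle-treated controls. Organism: strain with a defined alteration affecting DNA damage repair or cell cycle control, treated with compound.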

[13] = NCI Yeast Anticancer Drug Screen. Data for the sgs1 strain (AID 173);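 further: 0% = growth of vehicle-only control cultures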; conditions: S. cerevisiae sgs1 mutant, active compounds read high
How it was run: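 Each compound was added to cultures of the altered yeast strain. Growth was recorded, and inhibition was derived by comparison with vehicle controls.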

[14] = NCI Yeast Anticancer Drug Screen. Data for the mlh1 rad18 strain (AID 175); conditions: S. cerevisiae mlh1 rad18 strain growth inhibition, active compounds read high
How it was run: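 Genetically defined yeast (DNA repair-deficient) exposed to compounds; growth inhibition determined relative to vehicle.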

[15] = NCI Yeast Anticancer Drug Screen. Data for the rad18 strain (AID 177); conditions: S. cerevisiae rad18 mutant growth inhibition, active compounds read high
How it was run: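 Vehicle-treated cultures served as the baseline for scoring compound-induced growth inhibition in DNA-repair-mutant yeast.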

[16] = NCI Yeast Anticancer Drug Screen. Data for the CLN2oe strain (AID 163);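 further: 0% = growth of vehicle-only control cultures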; conditions: S. cerevisiae CLN2oe strain, active compounds read high
How it was run: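 Compounds are applied to yeast harbouring a defined cell-cycle control change; reduced growth compared with vehicle-treated controls gives the value.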

[17] = at 5.0 µM (retest, dose inferred, filed as 0.5)
[18] = at 50.0 µM (retest, dose inferred, filed as 5.0)

Measured: growth inhibition

O=c1c2ccccc2ncn1COCc1ccccc1
inactive: [1]; at 1.2 µM -4% | [1]; at 3.7 µM 3% | [1]; at 11.0 µM -22% | [1]; at 33.0 µM -16% | [1]; at 100.0 µM 2% | [2]; at 1.2 µM -2% | [2]; at 3.7 µM -19% | [2]; at 11.0 µM -11% | [2]; at 33.0 µM -13% | [2]; at 100.0 µM 8% | [3]; at 1.2 µM -31% | [3]; at 3.7 µM -30% | [3]; at 11.0 µM -28% | [3]; at 33.0 µM -21% | [3]; at 100.0 µM 8% | [4]; at 1.2 µM -17% | [4]; at 3.7 µM -14% | [4]; at 11.0 µM -11% | [4]; at 33.0 µM 1% | [4]; at 100.0 µM 21% | [5]; at 1.2 µM -10% | [5]; at 3.7 µM 2% | [5]; [17] 14% | [5]; at 11.0 µM 3% | [5]; at 33.0 µM 9% | [5]; [18] 19% | [5]; at 50.0 µM 1.9% | [5]; at 100.0 µM 23% | [6]; at 1.2 µM -12% | [6]; at 3.7 µM -15% | [6]; [17] 14% | [6]; at 11.0 µM -11% | [6]; at 33.0 µM 2% | [6]; [18] 15% | [6]; at 50.0 µM -6.6% | [6]; at 100.0 µM 26% | [7]; at 1.2 µM -13% | [7]; at 3.7 µM 0% | [7]; at 11.0 µM -15% | [7]; at 33.0 µM -6% | [7]; at 100.0 µM 5% | [8]; [17] 13% | [8]; [18] 69% | [9]; [17] 12% | [9]; at 50.0 µM 52.4% | [10]; at 1.2 µM -20% | [10]; at 3.7 µM -18% | [10]; [17] 7% | [10]; at 11.0 µM -7% | [10]; at 33.0 µM 29% | [10]; at 100.0 µM 58% | [11]; at 1.2 µM -16% | [11]; at 3.7 µM -3% | [11]; at 11.0 µM -7% | [11]; at 33.0 µM -3% | [11]; at 100.0 µM 15% | [12]; at 1.2 µM 0% | [12]; at 3.7 µM 12% | [12]; at 11.0 µM -4% | [12]; at 33.0 µM 6% | [12]; at 100.0 µM 27% | [13]; at 1.2 µM -49% | [13]; at 3.7 µM -34% | [13]; at 11.0 µM -37% | [13]; at 33.0 µM -21% | [13]; at 100.0 µM -7% | [14]; [17] 18% | [14]; [18] 30% | [14]; at 50.0 µM -22.1% | [15]; at 1.2 µM -3% | [15]; at 3.7 µM -5% | [15]; at 11.0 µM 3% | [15]; at 33.0 µM 9% | [15]; at 100.0 µM 26%
active: [8]; at 50.0 µM 89.5% | [9]; [18] 75% | [10]; [18] 88% | [10]; at 50.0 µM 74.3%

CC1C(NNc2ccccc2)Oc2cc3c(cc2C1c1ccccc1O)OCO3 (centres undefined)
inactive: [1]; at 1.2 µM 67% | [3]; at 1.2 µM -1% | [3]; at 3.7 µM 7% | [5]; at 1.2 µM 12% | [5]; [17] 17% | [6]; at 1.2 µM 7% | [6]; [17] 34% | [7]; at 1.2 µM -4% | [7]; at 3.7 µM 54% | [8]; [17] -26% | [16]; at 1.2 µM -1% | [9]; [17] 47% | [10]; at 1.2 µM -11% | [10]; at 3.7 µM 68% | [10]; [17] 67% | [11]; at 1.2 µM 51% | [12]; at 1.2 µM -6% | [12]; at 3.7 µM 61%
active: [1]; at 3.7 µM 99% | [1]; at 11.0 µM 99% | [1]; at 33.0 µM 94% | [1]; at 100.0 µM 94% | [2]; at 1.2 µM 72% | [2]; at 3.7 µM 98% | [2]; at 11.0 µM 99% | [2]; at 33.0 µM 96% | [2]; at 100.0 µM 95% | [3]; at 11.0 µM 71% | [3]; at 33.0 µM 90% | [3]; at 100.0 µM 91% | [5]; at 3.7 µM 95% | [5]; at 11.0 µM 98% | [5]; at 33.0 µM 93% | [5]; [18] 98% | [5]; at 50.0 µM 86.9% | [5]; at 100.0 µM 92% | [6]; at 3.7 µM 80% | [6]; at 11.0 µM 98% | [6]; at 33.0 µM 94% | [6]; [18] 97% | [6]; at 50.0 µM 88.2% | [6]; at 100.0 µM 94% | [7]; at 11.0 µM 99% | [7]; at 33.0 µM 93% | [7]; at 100.0 µM 93% | [8]; [18] 97% | [8]; at 50.0 µM 89.6% | [16]; at 3.7 µM 98% | [16]; at 11.0 µM 96% | [16]; at 33.0 µM 90% | [16]; at 100.0 µM 88% | [9]; [18] 97% | [9]; at 50.0 µM 90.8% | [10]; at 11.0 µM 98% | [10]; at 33.0 µM 93% | [10]; [18] 98% | [10]; at 50.0 µM 91.5% | [10]; at 100.0 µM 94% | [11]; at 3.7 µM 98% | [11]; at 11.0 µM 99% | [11]; at 33.0 µM 96% | [11]; at 100.0 µM 94% | [12]; at 11.0 µM 98% | [12]; at 33.0 µM 94% | [12]; at 100.0 µM 93% | [13]; at 1.2 µM 94% | [13]; at 3.7 µM 99% | [13]; at 11.0 µM 99% | [13]; at 33.0 µM 95% | [13]; at 100.0 µM 95% | [14]; [17] 83% | [14]; [18] 98% | [14]; at 50.0 µM 91.9%

CC(C)(Br)C(=O)/C=C/c1ccc(Cl)c(Cl)c1
active: [5]; at 50.0 µM 87.4% | [8]; [18] 77% | [8]; at 50.0 µM 85.8% | [10]; at 50.0 µM 78.9% | [14]; [18] 78% | [14]; at 50.0 µM 82.8%
inactive: [1]; at 1.2 µM 2% | [1]; at 3.7 µM 3% | [1]; at 11.0 µM -1% | [1]; at 33.0 µM 2% | [1]; at 100.0 µM -4% | [2]; at 1.2 µM -2% | [2]; at 3.7 µM -1% | [2]; at 11.0 µM -3% | [2]; at 33.0 µM 0% | [2]; at 100.0 µM 1% | [3]; at 1.2 µM 4% | [3]; at 3.7 µM 3% | [3]; at 11.0 µM 3% | [3]; at 33.0 µM 3% | [3]; at 100.0 µM 3% | [4]; at 1.2 µM -4% | [4]; at 3.7 µM 0% | [4]; at 11.0 µM -1% | [4]; at 33.0 µM 0% | [4]; at 100.0 µM 0% | [5]; at 1.2 µM 4% | [5]; at 3.7 µM 3% | [5]; [17] 17% | [5]; at 11.0 µM 1% | [5]; at 33.0 µM 4% | [5]; [18] 64% | [5]; at 100.0 µM 4% | [6]; at 1.2 µM -1% | [6]; at 3.7 µM 1% | [6]; [17] 16% | [6]; at 11.0 µM -1% | [6]; at 33.0 µM 1% | [6]; [18] 49% | [6]; at 50.0 µM 48.2% | [6]; at 100.0 µM -1% | [8]; [17] 33% | [16]; at 1.2 µM -3% | [16]; at 3.7 µM -1% | [16]; at 11.0 µM -5% | [16]; at 33.0 µM 0% | [16]; at 100.0 µM 0% | [9]; [17] 7% | [9]; [18] 28% | [9]; at 50.0 µM 52% | [10]; at 1.2 µM -2% | [10]; at 3.7 µM -3% | [10]; [17] 7% | [10]; at 11.0 µM -2% | [10]; at 33.0 µM -1% | [10]; [18] 56% | [10]; at 100.0 µM -2% | [12]; at 1.2 µM -2% | [12]; at 3.7 µM -1% | [12]; at 11.0 µM -2% | [12]; at 33.0 µM 1% | [12]; at 100.0 µM 3% | [14]; [17] 27% | [15]; at 1.2 µM 3% | [15]; at 3.7 µM 6% | [15]; at 11.0 µM 3% | [15]; at 33.0 µM 7% | [15]; at 100.0 µM 50%
